High-throughput results from PubChem.
Most compounds without a hit are left out; they make up all but 7.9% or so of the library.
Marburg entry inh: qHTS for inhibitors of binding or entry into cells for Marburg Virus. Marburg virus pseudotyped entry inhibition, cell reporter. Potency, µM (titrated, usually from 37.8 µM), for the others: at the highest dose activity change, negative = inhibition, hits mostly inhibitors. actives 1.8% (n = 300,000); calls by dose curve; tested in HEK293 cells; also: potency is read from the fitted curve at half-maximal effect
FMDV inh: High Throughput Screening for Foot and Mouth Disease Virus Antivirals; AID 1159524, 2015; actives 1.2% (n = 410,000); FMDV antiviral cell-based qHTS; Potency, µM (highest dose often 57.9 µM), inactives show at the highest dose activity change, negative = inhibition, usual class: inhibitors; calls by dose curve; tested in HEK293T cells; also: read-out not given here; potency is read from the fitted curve at half-maximal effect; nearly all actives have a fitted effect of over 45% in size
LASV entry inh: qHTS for Inhibitors of binding or entry into cells for Lassa Virus; Lassa virus pseudotype entry inhibition, cell reporter; actives 1.2% (n = 300,000); Potency, µM (titrated, usually from 37.9 µM), for the others: at the highest dose activity change, negative = inhibition, hits mostly inhibitors; calls by dose curve; tested in HEK293 cells; also: potency is read from the fitted curve at half-maximal effect; nearly all actives have a fitted effect of over 50% in size
HCV inh: qHTS Assay for Inhibitors of Hepatitis C Virus (HCV); Potency, µM (doses to about 41.8 µM), without a hit: at the highest dose activity change, negative = inhibition, actives largely listed as inhibitors; AID 651820, 2012; actives 3.4% (n = 340,000); Huh7.5.1 HCVcc-Cre infection, luciferase reporter, 44 h; active = well fitted inhibition curve with a large enough effect; inconclusive = small, poorly fitted or top-dose-only effect, or another doubt; inactive = no such curve, though single readings can be large or run the other way; also: potency is read from the fitted curve at half-maximal effect
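1,000 cells/well; 4 h culture; + compound; + HCVcc-Cre (~0.5 moi); 44 h; luciferase substrate, RT 15 min; read 15 sec.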
HCMV antiviral: qHTS Assay for inhibitors of the human cytomegalovirus (HCMV); actives 4.5% (n = 410,000); AID 1259415, 2018; HFF cells, HCMV-luciferase reporter, 72 h; hits give low values; activity change, negative = inhibition, % at 57.5 µM; in the data active = activity change below about -60%; inconclusive = no clear call, values can overlap the other calls; inactive = above about -39%
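Human foreskin fibroblasts infected with luciferase-reporter HCMV at MOI 1 PFU/cell, compounds at two doses. Luciferase measured 72 h post infection; normalized to buffer-only basal and Salinomycin (10uM) controls.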
* marks the source's active call; other numbers are inactive results; ? = inconclusive; / = not tested or not shown; [ ] = another dose, or the depositor's remark. % is scaled to controls: 0 for no effect and ±100 for the full control effect.

SMILES | Marburg entry inh | FMDV inh | LASV entry inh | HCV inh | HCMV antiviral
NC(=O)COC(=O)c1ccc(-c2ccccc2)cc1 | 0%[46.1 µM] | 23% | 11%[46.1 µM] | 7% | -62*
COc1ccccc1OCCOCCN1CCCC1 | / | -4% | / | 8% | 49
O=C(CSc1ccccc1F)NNC(=O)c1cncc(Br)c1 | / | 23% | / | 10% | -32
O=C1c2cccc3c(N4CCCCC4)ccc(c23)C(=O)N1c1ccc(O)cc1 | ? | 12% | -21%[46.1 µM] | -2% | -62*
O=C1CCC2=C(O1)C(O)=C(O)CC2 | 8% | / | / | / | /
O=C(/C=N\O)NCCCN1CCOCC1 | -36% | / | / | / | /
CC1CCN(S(=O)(=O)c2ccc3c(c2)N(CC(=O)Nc2ccc(F)c(Cl)c2)C(=O)CO3)CC1 | / | -17% | -3%[46.1 µM] | / | -10
Cc1cccc(-c2noc(CN(C(=O)c3c(-c4ccccc4Cl)noc3C)C(C)C)n2)c1 | -2% | -14% | / | 10µM* | 17
CN(C)C(=O)OC1CNC(C#Cc2cc3ncnc(Nc4ccc(OCc5cccc(F)c5)c(Cl)c4)c3s2)C1 (configuration not stated) | / | / | 5µM* | / | /
COc1ccc(OC)c(NC(=O)c2cc(-c3cc(C)c(C)cc3O)n[nH]2)c1 | -7% | 18% | ? | -11% | ?
CC(C)CC1NC(=O)C(CC(C)C)N(CO)C1=O (configuration not stated) | 19% | -15% | 11% | 18% | 51
O=C(COc1cccc(C(F)(F)F)c1)Nc1cccnc1 | / | -10% | / | 1% | -85*
O=[N+]([O-])c1cc(CN2CCOCC2)c2cccnc2c1O | -21%[46.1 µM] | -7% | -29% | 0% | /
Cc1cc(C)cc(NC(=O)CSc2oc(-c3ccco3)nc2S(=O)(=O)c2ccccc2)c1 | -26%[46.1 µM] | -27% | ? | / | 2
CCCNC(=O)OCc1cccnc1Sc1ccc(C)cc1 | ? | 46% | 10µM* | 5% | 54
COc1cc(CNc2ccc3[nH]c(=O)[nH]c3c2)ccc1OCC(=O)NC(C)(C)C | -20% | -5% | ? | 11% | -16
Cc1cc(CNCc2cn(C)nc2-c2ccc(Oc3ccccc3)cc2)on1 | -23%[46.1 µM] | ? | ? | ? | -68*
Cc1nc(CN2CCN(C(=O)NC3(c4ccccc4)CC3)CC2)cs1 | 3% | -18% | 2% | 1% | -77*
CCC(=O)N1CCc2cc(S(=O)(=O)Nc3ccc4c(c3)OCCO4)ccc21 | 7.9µM* | -13% | -13% | 2.8µM* | -87*
Cc1ccc(-c2onc(C)c2C)cc1S(=O)(=O)NC1CCC(C)CC1 (configuration not stated) | / | 19% | 20%[46.1 µM] | / | -67*
O=C(Nc1ccccc1CC[N+](=O)[O-])N1CCN(c2ccccc2)CC1 | 10µM* | -8% | -2% | -7% | -24
COc1cccc([C@@H]2[C@@H](C)CC[C@@H]3C(=O)NC[C@H](O)CN32)c1 | -11%[14.2 µM] | / | / | / | /
Cc1ccccc1C1(CC(=O)N2CCCCC2c2cccnc2)CC(=O)N(C2CCCC2)C1=O (configuration not stated) | / | 26% | / | / | /
CCOC(=O)C1CCCN(C(=S)NC(=O)/C=C/c2ccc(F)cc2)C1 (configuration not stated) | / | 34% | / | -15% | -82*
CCOC(=O)c1sc2ncnc(N3CCN(CC)CC3)c2c1C | -6%[46.1 µM] | 2% | 5% | ? | ?
SMILES | Marburg entry inh | FMDV inh | LASV entry inh | HCV inh | HCMV antiviral
Cc1ccc2nc(-c3ccsc3)c(Nc3ccccc3C)n2c1 | -16%[46.1 µM] | ? | -25%[46.1 µM] | / | -14
O=C(Nc1nnc2n1CCS2)c1ccccc1 | / | 23% | 7%[46.1 µM] | / | -68*
CNC(=S)Nc1cccc([N+](=O)[O-])c1 | -2%[46.1 µM] | -8% | 6% | 6% | -3
COC(=O)C1=C(C(=O)OC)[C@@H]2Nc3ccccc3[C@@]23C[C@@H](C(=O)OC)N(C(=O)C2CCC2)C3=N1 | / | -30% | / | 50% | -3
Cc1cccc(-n2c(Cc3ccccc3)nnc2SCc2ccc([N+](=O)[O-])cc2)c1 | -18% | -25% | ? | ? | -70*
CC(/C=N/NC(=O)c1cc(-c2ccc(C)s2)[nH]n1)=C\c1ccccc1 | ? | -1% | ? | 5.6µM* | 5
COc1ccccc1C(=O)N(Cc1nc(-c2cccc(C)c2)no1)C(C)C | ? | -25% | ? | / | -12
O=S(=O)(c1ccc(Br)cc1)N1CCN=C1SCc1cccnc1 | / | -9% | / | 14% | -69*
Cc1cc(OC(F)F)ccc1NC(=O)Nc1ccc([N+](=O)[O-])cc1 | ? | -15% | ? | ? | -79*
N[C@@]1(C(=O)O)CN[C@@H](C(=O)O)C1 | / | -9% | / | / | /
O=S(=O)(c1cc(C(F)(F)F)ccc1Cl)N1CCN(c2ncnc3ccccc23)CC1 | -28% | ? | ? | 14µM* | -82*
O=C1N=c2ccccc2=C1c1[nH]c(=S)[nH]c1O | 12% | -9% | -1% | 16% | 50
CCOC(=O)c1ccc(N2C(=O)c3n[nH]c(-c4cccs4)c3C2c2ccc(C)cc2)cc1 (configuration not stated) | -3%[46.1 µM] | -20% | 0%[46.1 µM] | / | 3
CCN(CCCNC(=O)c1cc2cc3ccc(OC)cc3nc2s1)c1ccccc1 | ? | 12% | ? | / | -77*
COCCCNc1ncnc2c1cnn2-c1ccc(F)cc1 | / | 9% | ? | / | 68
Cc1cc2nnc(SCC(=O)Nc3cc(S(=O)(=O)N4CCOCC4)ccc3Cl)n2c2ccccc12 | 7.9µM* | ? | 14% | ? | ?
O=C1C[C@H](NCc2ccc3c(c2)OCO3)C(=O)N1Cc1ccc2c(c1)OCO2 | 26% | / | / | / | /
Cn1c(COc2ccccc2)nnc1SCCN1CCOCC1 | -8% | 1% | 0% | 15% | 24
COC(=O)c1c(C)n(-c2ccc(OC)cc2)c2ccc(O)cc12 | ? | -10% | ? | 11µM* | -38
COc1cccc(N2CC(NC(=O)c3ccc(S(=O)(=O)N4CCCC4)cc3)CC2=O)c1 (configuration not stated) | / | -1% | 5%[46.1 µM] | / | -3
CC(C)=CCCC(C)=CCON=C1C[C@@H](O)[C@@H](O)[C@@H]2[C@H]3C(=O)N(Cc4ccccc4)C(=O)[C@@H]3CC[C@@H]12 | 3%[14.2 µM] | / | / | / | /
N/C(=N/OCc1cccc([N+](=O)[O-])c1)c1nonc1N | 2% | -19% | 18% | -17% | -60*
